In the supplement of paper PMC6555819:

Tests used:
Experiment in all cases: PBM binding z-score (relative to random genomic background probes); higher = stronger binding; sequences stand for … in GC…GCGATTGACAGCGTAGAATGAAGG
[1] = tested on: FXR:RXRa (NR concentration 270 nM, RXRa partner concentration 90 nM)
How it was run: (§1)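 Binding buffer was PBS pH 7.4 with 2% milk, 0.02% Triton X-100, 1 mM DTT, 0.2 mg/mL BSA and 0.4 mg/ml salmon testes DNA. In it, ligand-free nuclear receptor dimers were incubated 1 h on custom Agilent 4×180K protein-binding microarrays carrying double-stranded probes. Antibodies against each partner (one per run) detected binding, and z-scores were calculated against random background probes after regression normalization of scanned fluorescence.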

[2] = tested on: LXRa:RXRa (NR concentration 270 nM, RXRa partner concentration 90 nM)
How it was run: as §1

[3] = tested on: LXRa homodimer (NR concentration 270 nM)
How it was run: as §1

[4] = tested on: LXRb:RXRa (NR concentration 270 nM, RXRa partner concentration 90 nM)
How it was run: as §1

[5] = tested on: LXRb homodimer (NR concentration 270 nM)
How it was run: as §1

[6] = tested on: PPARa:RXRa (NR concentration 270 nM, RXRa partner concentration 90 nM)
How it was run: as §1

[7] = tested on: PPARg:RXRa (NR concentration 180 nM, RXRa partner concentration 90 nM)
How it was run: as §1

[8] = tested on: PPARg:RXRa 270nM:90nM, anti-RXR (NR concentration 270 nM, RXRa partner concentration 90 nM)
How it was run: as §1

[9] = tested on: PPARg:RXRa 30nM:10nM, anti-RXR (NR concentration 30 nM, RXRa partner concentration 10 nM)
How it was run: as §1

[10] = tested on: PPARg:RXRa 90nM:30nM, anti-RXR (NR concentration 90 nM, RXRa partner concentration 30 nM)
How it was run: as §1

Sequence	PBM binding z-score [1]	PBM binding z-score [2]	PBM binding z-score [3]	PBM binding z-score [4]	PBM binding z-score [5]	PBM binding z-score [6]	PBM binding z-score [7]	PBM binding z-score [8]	PBM binding z-score [9]	PBM binding z-score [10]
CAAACTAGGTCACGAAGGGTCAAAGTCGAATGAC	7.24	7.09	4.6	6.6	1.09	6.41	10.1	7.95	7.11	8.2
CCTCGGAGGACAGAAGGCCAGAGCTGTCCGCTTT	-0.543	-0.556	-1.17	-1.28	-1.6	-1.15	-0.739	-1.08	-1.21	-1.06
TCGAGTAGGTTACAAATGGGGCATTCAGCTTTCT	0.181	1.08	-0.216	1.01	-0.699	1.25	0.565	1.21	1.43	1.04
AAAATGAGGTTATACGTAGATCAGGGAAGAAAGT	2.34	2.36	0.225	1.87	0.19	3.52	2.69	2.4	1.33	1.9
TCTCGGAGGACACGAAAGGTAAGAGCTCGACATC	0.311	-0.0644	-0.636	-0.242	-1.12	0.039	0.278	0.941	2.19	1.28
TCTGCTAGGTCAACTATGGTCAGCTAATCTGCTA	4.09	3.35	0.302	2.35	0.258	3.65	2.72	3.29	2.15	2.81
TGAATGAGGTTAAAGATCAAGGAACGTGGCGTCG	3.35	2.61	-0.438	1.96	0.0283	4.79	6.53	6.53	5.25	6.93
CGAACTAGGTCAAGGACAGTCAATCTCCGCACGC	3.39	2.64	0.323	1.57	-0.248	4.76	7.58	6.42	3.9	5.59
AGAATGAGGTTACCAAGGATCAGGGAAACGCTTG	1.77	4.49	-0.144	2.06	-0.102	3.69	2.58	2.47	1.09	1.97
TCTAGCAAGCCAGAGGGTCACTCAAGAGGTACGG	0.763	0.684	-0.557	1.04	-1.21	2	0.737	1.3	1.51	1.28
TCTAGTTGGTCAAAGGTCACAGACTCGAAATGCG	6.15	6.04	3.48	5.55	1.44	6.87	11.5	10	10.8	11.2
CCTTACGGGTCAAGGTTATAGCTCGGGTGGTACG	5.6	3.71	0.385	3.06	0.274	5.04	4.42	4.35	1.57	3.44
CCAACTGGGGCATAAGGTTACCATAAGCCAGCCC	0.142	1.69	-0.161	0.858	-1.05	2.56	3.63	3.93	1.9	3.24
ATCGAAAGGTCGAGGTGAATATAGAGAAAGGGAA	4.19	3.5	0.21	2.79	0.889	4.65	3.91	3.97	1.51	2.95
CAATCTAGGTCAAGGTCAAAGTCGGTTTGTGCCA	6.74	5.74	4.27	4.52	1.81	6.18	9.73	8.06	6.64	8.19
TTACCAAGGTGATCTGAGGTCGTTGATCCAACTC	1.9	3.07	0.554	1.78	-0.164	1.78	0.169	0.846	0.216	0.651
CCAGACAGGTGAGAAGGTATCTCAGCCTCGATTA	-0.148	-0.116	0.0657	-0.418	-0.551	0.0664	0.278	-0.0698	-0.296	-0.148
GCGTATAGGTAATACAAGGTGAAAGTCCGATTGT	1.84	2.57	0.196	0.896	-0.616	1.37	0.763	0.855	0.307	0.925
ACTAGCACGCCAAGTTTGGGTCACTCAAACAAAG	0.0024	-0.138	-0.715	0.642	-0.337	1.17	-0.0065	-0.00833	-0.577	-0.34
AATACTGGGTCACTAGGCCAGAGTAGGTACGAAT	1.9	1.69	0.246	1.5	0.438	4.37	8.02	5.97	3.2	4.75
CCTACTGGGCCAAGGACATTGATCAGTCAAAGCA	-0.284	-0.572	-0.118	-0.778	-0.99	-0.141	0.757	0.967	0.164	0.46
TCTTGTAGATCAATAGAGTTTAAGAAAGTGCGCT	0.426	0.959	0.0611	0.0999	-0.184	0.514	-0.0887	1	2.5	1.99
CCTCCTGGGCCAAAGGTCATTGATTCCAATGCTC	4.65	5.11	3.68	4.79	0.666	5.6	9.24	8.76	10.1	10.1
GCTTGTAGATCAAGGTTAAGGAAGACTAAGCTAA	0.0551	0.428	-0.182	0.363	-0.628	1.68	1.05	2.33	0.604	1.48
